Experimental data published in PubChem BioAssay AID624156 (Broad Institute, 2012).
The campaign covered roughly 46,000 compounds. About 900 (2%) were called active. Not shown: some 1% with an inconclusive outcome. The list comes from a sample in which actives are over-represented; it also holds similar structures and randomly drawn compounds. Unmarked numbers belong to inactive results. No stated cut-off is given here; in the data, active means ROS induction above about 79% (passing the limit was not always enough); inconclusive means no clear call, values can overlap the other calls.

test: ROS inducers in U2OS cancer cells, primary screen, cell-based, H2DCF-DA fluorescence (AID 624156); conditions: at 10 µM, active compounds read high;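 further: 0% = DMSO vehicle median and 100% = reference compound median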

Structure (SMILES)	ROS induction (% of piperlongumine)
COc1cc2c(cc1NC(=O)CCC1CCCCC1)oc1ccccc12	-18.8%
C[C@@H]1CN([C@@H](C)CO)C(=O)c2cc(NC(=O)Cc3ccccc3)ccc2O[C@H]1CN(C)Cc1ccc(Cl)c(Cl)c1	44.7%
COc1ccc(NC(=S)NCC(c2ccccc2)c2c[nH]c3ccccc23)cc1 (stereo not drawn)	4.82%
CC[N+]1=C(C)C(C)(C)c2cc(-c3ccccc3)ccc21	52.6%
Cn1c(=O)c2c(nc(SCC(=O)NC(C)(C)C)n2Cc2ccccc2F)n(C)c1=O	0.779%
Cc1cccc(Cn2c(SCc3ccc(C(=O)N4CCCCC4)cc3)nc3ccncc32)c1	-1.54%
Cc1ccc(S(=O)(=O)N(CC(=O)Nc2ccc3c(c2)OCCO3)C2CCCCC2)cc1	7.86%
COC(=O)c1ccc(NC(=S)N2CCOCC2)cc1	-2.33%
Cc1nn(C)cc1C(=O)c1ccccc1	36.5%
C[C@H](CO)N1C[C@H](C)[C@@H](CN(C)Cc2ccc(C(=O)Nc3ccccc3N)cc2)Oc2c(NC(=O)C3CC3)cccc2C1=O	101% (active)
O=C(c1cc([N+](=O)[O-])ccc1NCc1cccnc1)N1CCOCC1	1.17%
CC(C)(C)n1ncc2c(=O)n(Cc3ccc(Cl)cc3)cnc21	-3.3%
CCC(C(=O)Nc1ccc(OC)c(OC)c1)n1c(C)c2cnn(-c3ccccc3)c(=O)c2c1C (stereo not drawn)	6.12%
Cc1ccc2nc(Nc3ccccc3)cc(C)c2c1	178% (active)
COc1ccc(CCNC(=O)c2cc3ccccc3c(=O)o2)cc1OC	19.8%
COc1ccc(NS(=O)(=O)c2ccc(OCC(F)(F)F)c(C#N)c2OCC(F)(F)F)cc1	-8.52%
C[C@H]1CN([C@@H](C)CO)C(=O)Cc2cc(NC(=O)Nc3ccc4c(c3)OCO4)ccc2O[C@H]1CN(C)Cc1ccc(C(=O)Nc2ccccc2N)cc1	29.3%
Cn1c(=NC(=O)CCOc2ccccc2)sc2cc(Br)ccc21	1.27%
CC(CN1CCCC1)OC(=O)c1cc(C(C)(C)C)cc(C(C)(C)C)c1 (stereo not drawn)	21.6%
Nc1ncnc2nc(N3CCCCC3)[nH]c12	-11.8%
C[C@@H]1CN([C@H](C)CO)C(=O)c2cc(NC(=O)Nc3ccccc3)ccc2O[C@H]1CN(C)S(=O)(=O)c1ccc(F)cc1	9.94%
COCCCNC(=O)[C@@]1(Cc2ccccc2)COC(c2ccc(OCCCO)cc2)=N1	11.7%
CCOC(=O)c1c(C)nn(-c2ncccc2NC(=O)CCC(=O)O)c1C	-11.2%
Brc1ccc(CSc2c[nH]c3ccccc23)cc1	-17.1%
C[C@H]1CN([C@@H](C)CO)C(=O)c2cc(NC(=O)Nc3ccccc3)ccc2O[C@@H]1CN(C)C(=O)Nc1ccccc1	-12.6%
COc1cccc(-c2cnc3c(c2)C(=O)N([C@H](C)CO)C[C@H](C)[C@H](CN(C)Cc2ccncc2)O3)c1	32.7%

Structure (SMILES)	ROS induction (% of piperlongumine)
O=C1c2ccccc2S(=O)c2ccccc2S(=O)(=O)N1Cc1ccccc1 (stereo not drawn)	205% (active)
CCOC(=O)C1CCN(C(=O)CN2C(=O)c3ccccc3C2=O)CC1	-6.98%
CC(C)CC(C(=O)O)N1C(=O)c2ccccc2C1=O (stereo not drawn)	-9.51%
COc1ccc(NC(=O)N(C)C[C@@H]2Oc3ncc(-c4cccc(OC)c4)cc3C(=O)N([C@H](C)CO)C[C@@H]2C)cc1	69.6%
CCn1c2ccccc2c2nnc(SCC(=O)O)nc21	-16.9%
C[C@H]1CN([C@@H](C)CO)C(=O)c2cc(NC(=O)Cc3cn(C)c4ccccc34)ccc2O[C@H]1CN(C)Cc1ccc(Cl)c(Cl)c1	4.82%
C=CCn1c2ccccc2c2nnc(SCCCC(=O)c3ccc(F)cc3)nc21	81.9% (active)
C[C@@H]1CN([C@H](C)CO)C(=O)Cc2cc(NS(=O)(=O)c3cn(C)cn3)ccc2O[C@@H]1CN(C)C(=O)Nc1ccccc1	-5.68%
Cc1c(C(=O)N(Cc2ccccc2)Cc2cccnc2)cnn1-c1ccc(F)cc1	-9.45%
COC(=O)[C@@]1(CCS(=O)(=O)c2ccccc2)N=C(c2ccc(OCCCO)cc2)O[C@H]1c1ccccc1N=[N+]=[N-]	33.1%
Cc1ccc(C(=O)N/C(=C\c2ccccc2)C(=O)Nc2c(C)n(C)n(-c3ccccc3)c2=O)cc1	0.477%
Cn1c(=O)c2c(nc(SCC(=O)Nc3ccccc3F)n2Cc2ccccc2)n(C)c1=O	11.1%
Cc1cc(Nc2ccc(Cl)cc2)c2ccccc2n1	6.49%
Cc1ccccc1NC(=O)NC(=O)CC#N	-16.4%
CCNC(=S)N1CCN(CCN=CC2=C(O)CC(c3ccccc3)CC2=O)CC1 (stereo not drawn)	-5.61%
C[C@@H]1CCCCO[C@@H](CN(C)S(=O)(=O)c2cccs2)[C@@H](C)CN([C@H](C)CO)C(=O)c2cc(NC(=O)Nc3ccc4c(c3)OCO4)ccc2O1	91.3% (active)
O=c1c2ccccc2nc(SCc2cccc(F)c2)n1C1CC1	17.8%
CC1CCN(C(=O)CCNS(=O)(=O)c2cccc3nsnc23)CC1	-19.6%
O=C(Nc1ccccc1Cl)c1ccccc1S(=O)(=O)c1ccccc1[N+](=O)[O-]	134% (active)
CC(=O)Nc1ccc(NC(=O)CN(c2ccccc2Br)S(C)(=O)=O)cc1	-14%
COc1ccc(C)cc1S(=O)(=O)N1CCN(C)CC1	-20.4%
Cc1nc2ccccn2c1-c1ccnc(SCC(=O)c2ccc(Cl)cc2)n1	102% (active)
C[C@H]1CN([C@@H](C)CO)C(=O)Cc2cc(NS(=O)(=O)c3cn(C)cn3)ccc2O[C@H]1CN(C)C(=O)Nc1ccc(F)cc1	29.3%
C[C@@H]1CN([C@H](C)CO)C(=O)c2cccc(NS(=O)(=O)c3ccc(Cl)cc3)c2O[C@@H]1CN(C)Cc1ccc(Oc2ccccc2)cc1	16.8%
CC(C)C1Cc2c(sc3nc(SCC(=O)Nc4ccccc4)nc(N)c23)CO1 (stereo not drawn)	44%
C[C@H](CO)N1C[C@H](C)[C@H](CN(C)C(=O)NC2CCCC2)Oc2ncc(-c3ccc(F)cc3)cc2C1=O	14.3%

Structure (SMILES)	ROS induction (% of piperlongumine)
C[C@H]1CN([C@@H](C)CO)C(=O)CCCn2cc(nn2)CO[C@H]1CN(C)S(=O)(=O)c1ccc2ccccc2c1	9.35%
O=C(Nc1cccc(-c2nc3ccccc3o2)c1)c1ccc(Br)cc1	4.05%
O=C(N1CCCCC1)[C@@]1(CCS(=O)(=O)c2ccccc2)N=C(c2ccc(OCCCO)cc2)O[C@H]1c1ccccc1	97.7% (active)
C[C@@H]1CN([C@@H](C)CO)C(=O)Cc2cc(NC(=O)Cn3cnnn3)ccc2O[C@@H]1CN(C)S(=O)(=O)c1cn(C)cn1	4.76%
O=C(N/N=C/c1cc(F)ccc1O)c1ccccc1O	-13.6%
O=C(CSc1nnc(-c2ccccc2)c(-c2ccccc2)n1)Nc1ccccc1	-5.87%
Cc1cc(C(C)(C)C)cc(S(=O)(=O)Nc2ccc(C(=O)N3CCC(C)CC3)cc2)c1C	5.57%
C[C@@H]1CN([C@H](C)CO)C(=O)c2cc(NS(=O)(=O)c3ccc(F)cc3)ccc2O[C@H]1CN(C)C(=O)Nc1cccc2ccccc12	6.38%
Cc1noc(C)c1NC(=O)N(C)C[C@H]1Oc2ccc(NC(=O)Nc3ccc(C(F)(F)F)cc3)cc2CC(=O)N([C@@H](C)CO)C[C@@H]1C	87.8% (active)
O=C(CCCn1c(=O)c2cccn2c2ccccc21)N1CCCCC1	-0.17%
NC(=O)c1c(NC(=O)c2cnn3c(C(F)F)cc(-c4ccccc4)nc23)sc2c1CCCC2	12.4%
C[C@H](CO)N1C[C@H](C)[C@H](CN(C)C(=O)Nc2ccc3c(c2)OCO3)Oc2ncc(C#Cc3cccc(F)c3)cc2C1=O	93.9% (active)
Cc1noc(C)c1NC(=O)NCc1ccc2c(c1)OCO2	-1.2%
O=C(Nc1ccccc1)Nc1ccccc1C(=O)N1CCOCC1	-0.785%
C=CCN(C(=O)Cc1ccc(OC)cc1)c1nnc(-c2ccc(Cl)cc2)s1	-4.96%
CCOC(=O)CCSc1nnc2c3ccccc3n(C)c2n1	39.9%
CCCn1c2ccccc2c2nnc(SCC(=O)Nc3cccc4ccccc34)nc21	91.7% (active)
COC(=O)c1c(C)nc(C)c(C(=O)OC)c1-c1csc(S(=O)(=O)/N=C/N(C)C)c1	-10.2%
COc1cccc(CNS(=O)(=O)c2ccc3[nH]c(=O)ccc3c2)c1	-8.9%
Cc1cc(Sc2nnc(C)s2)c2ccccc2n1	255% (active)
Cc1sc2ncnc(SCC(=O)Nc3ccccc3)c2c1-c1ccccc1	-2.63%
O=C(CN(Cc1ccc(Cl)cc1Cl)S(=O)(=O)c1ccccc1)N1CCCC1	-2.84%
C[C@@H]1CCCCO[C@@H](CN(C)S(=O)(=O)c2cccs2)[C@@H](C)CN([C@H](C)CO)C(=O)c2cc(NC(=O)Nc3ccc(F)cc3)ccc2O1	55.6%
CCc1ccc(OCC(N)=O)cc1	18.8%
N#CC(C(=O)Nc1cccc(C(F)(F)F)c1)=C1CCCCCC1	14.7%
CC(=O)Nc1ccc(NC(=O)COc2ccccc2C(=O)Nc2cccc(Cl)c2Cl)cc1	-10%
